This is a sample that favours compounds with a hit; in the whole collection about 17% have one here.
TGFb SMAD3 inh: TGF-b pathway inhibition | HepG2 CAGA-GFP TGF-b/SMAD3 reporter, GFP fluorescence, 18 h; TGF-beta stimulated, 500 pg/mL final | Potency, µM (doses to about 46.1 µM), without a hit: top-dose activity, negative = inhibition, actives largely listed as inhibitors | 410,000 tested, 1.2% active | AID 588855; further: on the % scale 0 is the no-effect control and ±100 the full control effect; nearly all actives have a fitted effect of over 65% in size
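GFP signal (ex488/em500-530) from TGF-beta-stimulated HEPG2 CAGA-GFP cells, 500 pg/mL final, 18 h at 37 degrees C in DMEM plus 1% FBS, normalized to unstimulated and DMSO-stimulated controls.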
HepG2 tox: kills HepG2 cells in TGF-b inhibitor counter-screen; HepG2 CAGA-GFP viability, ATP luminescence, 18 h; Potency, µM (top dose mostly 46.1 µM), without a hit: at the top dose activity change, negative = cytotoxicity, actives largely listed as cytotoxic; 410,000 tested, 0.76% active; AID 588856
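CellTiter-Glo luminescence gave cytotoxicity after 18 hours at 37 degrees C. The cells were HepG2 CAGA-GFP in 1% FBS DMEM, stimulated with 500 pg/mL TGF-beta after compound addition. %Activity was normalised to no-cell wells (complete cell-killing) and DMSO (no toxicity), and curves were fitted and classified.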
HT1080-NT tox: kills 2HG-producing HT-1080-NT fibrosarcoma cells; HT-1080-NT fibrosarcoma viability, CellTiter-Glo ATP luminescence, 48 h; Potency, µM (highest dose often 46.1 µM), for inactives: at the top dose activity, negative = less viability, actives largely listed as cytotoxic; 360,000 tested, 1.6% active; AID 686970;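 further: NT is the 2HG producing partner of a matched IDH1 knockdown line; 0% = DMSO-treated cells and -100% = media-only wells without cells; nearly all actives have a fitted effect of over 55% in size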
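A 48-hour cytotoxicity screen used HT-1080-NT cells plated 2 hours before compound delivery. ATP-based CellTiter-Glo luminescence measured viability, normalized to DMSO and no-cell controls.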
TDP1 cell noCPT: qHTS for Inhibitors of human tyrosyl-DNA phosphodiesterase 1 (TDP1): qHTS in cells in absence of CPT | Potency, µM (series often up to 46.2 µM), for the others: top-dose activity change, negative = growth inhibition, usual class: inhibitors | DT40 Tdp1-/- hTDP1 cells, no CPT, ATP luminescence, 48 h | 420,000 tested, 15% active; further: on the % scale 0 is the no-effect control and ±100 the full control effect; nearly all actives have a fitted effect of over 55% in size
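Cells were dispensed at 400 per well, compounds added by pin tool, plates incubated ≥48 hr at 37 °C, then CellTiter-Glo added for 30 min at room temperature before luminescence reading. Line: DT40 Tdp1-/- complemented with hTDP1; camptothecin omitted.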
DT40 TDP1 CPT: DT40-hTDP1 cell growth loss with CPT; chicken DT40 Tdp1-/-;hTDP1 cells + 20 nM CPT, ATP luminescence, 48 h; 420,000 tested, 12% active; Potency, µM (highest dose often 46.2 µM), for the others: at the top dose activity change, negative = growth inhibition, hits mostly inhibitors; further: on the % scale 0 is the no-effect control and ±100 the full control effect; nearly all actives have a fitted effect of over 55% in size
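Chicken DT40 Tdp1-/- cells complemented with human TDP1, 400 cells/well, exposed to compounds plus 20 nM camptothecin for at least 48 h at 37 C; viability read as ATP content by CellTiter-Glo luminescence.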
HT1080 IDH1KD tx: toxicity to HT-1080 IDH1 knockdown cells (counter line); HT-1080 IDH1 knockdown viability, ATP luminescence, 48 h; Potency, µM (highest dose often 46.1 µM), for the others: at the highest dose activity, negative = toxicity, usual class: cytotoxic; 360,000 tested, 2% active; AID 686971;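 further: 0% = DMSO wells and -100% = cell-free medium wells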
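In this qHTS, HT-1080 cells depleted of IDH1 are exposed for 48 h at 37 °C to compound titrations. Toxicity is scored from CellTiter-Glo luminescence, with DMSO as full viability and medium alone as none.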
* = called active by the depositor; ? = inconclusive; . = not tested or not shown; [ ] = remark or other dose. The call rests on the fitted dose curve; in most records, active means well fitted curve in the direction sought with a large enough effect; inconclusive means small, poorly fitted or top-dose-only effect, or another doubt; inactive means no such curve, though single readings can be large; an effect the other way counts as inactive or inconclusive. Potency means the concentration at half of the fitted maximal effect.

SMILES	TGFb SMAD3 inh	HepG2 tox	HT1080-NT tox	TDP1 cell noCPT	DT40 TDP1 CPT	HT1080 IDH1KD tx
Cc1cccnc1-n1c(C)nc2ccccc2c1=O	-36%	4%	-1%	-7%	-19%	-4%
Cc1cccc(N=Nc2ccc(N(C)C)cc2)c1	3%	0%	0%	-19%	-3%	2%
Cc1ccc(/C=C2\C(=O)NC(=S)N(c3cccc(F)c3)C2=O)o1	-8%	-4%	6%	?	18µM*	6%
CCCCOP(=O)(OCCCC)C1(C)CC(=O)CC(C)(C)C1 (configuration not stated)	14%	3%	-8%	-25%	?	0%
CC1=C(C)CC2(CC1)C(=O)NC(=O)NC2=O	-7%	-1%	14%	2%	0%	23%
Cc1ccccc1-n1nc(C)c2c1NC(=O)CSC2c1ccc(Cl)cc1 (configuration not stated)	?	-11%	.	?	?	.
Cc1cccc(-n2nc(C)c3c2NC(=O)CSC3c2ccccc2Cl)c1 (configuration not stated)	?	-16%	.	21µM*	?	.
CCOc1ccc(CN2CCCC(C(=O)c3ccccc3OC)C2)cc1 (configuration not stated)	-24%	-23%	-25%	?	?	-26%
Cc1cc(-c2nc3ncccc3o2)ccc1NC(=O)c1ccccc1Br	1%	4%	.	?	-16%	.
COC(=O)C1=C(c2ccc(C(C)=O)cc2)C[C@@H]2CC[C@H]1N2C(=O)NCC1CC1	-1%	15%	15%	-10%	-7%	14%
CC1(C)CC(=O)C=C(NCCN2CCN(C(=O)Cc3ccc(Cl)cc3)CC2)C1	8%	-4%	11%	-2%	-5%	15%
CNCc1ccccc1	.	.	.	?	2%	.
Cc1ccccc1-n1c(/C=C/c2c(C)[nH]c3ccccc23)nc2ccccc2c1=O	?	-24%	.	1.8µM*	2.1µM*	.
Cc1ccccc1-n1nc(C)c2c1NC(=O)CSC2c1ccc(N(C)C)cc1 (configuration not stated)	?	-4%	.	18µM*	?	.
CCCC(C)(COC(N)=O)COC(N)=O	.	.	.	-8%	-12%	.
COc1ccc(Cn2c(N)c(C(=O)NCc3ccco3)c3nc4ccccc4nc32)cc1OC	16µM*	-51%	?	6.5µM*	6.5µM*	?
COCCCn1c(-c2ccc(OC)cc2)cc(C(=O)NC2CCCCCCC2)c1C	?	-19%	?	15µM*	21µM*	?
Cc1ccc(C2=NC(C)(C)N3C2C3c2ccc([N+](=O)[O-])cc2)cc1 (configuration not stated)	-16%	-5%	1%	21µM*	?	-1%
CCC(=O)C1=C(c2cccc([N+](=O)[O-])c2)N(C(=O)CC)n2c(nnc2C2CCCCC2)S1	5%	2%	.	4.1µM*	3.3µM*	.
CC1(C)CC(=O)C(C=NCCN2CCN(C(=O)Cc3ccc(F)cc3)CC2)=C(O)C1	1%	5%	5%	-9%	1%	-9%
O=c1c2ccccc2nc(/C=C/c2ccccc2)n1-c1ccccc1F	?	-20%	.	?	?	.
CC(C)OCCCNC(=O)c1c(N)n(Cc2cccs2)c2nc3ccccc3nc12	18µM*	22µM*	18µM*	18µM*	?	?
COCCNC(=O)c1c(N)n(CCC(C)C)c2nc3ccccc3nc12	?	-77%	-3%	18µM*	12µM*	-2%
CC12CCC3C(CCCC4CC(=O)CCC43C)C1CCC2O (configuration not stated)	-22%	-29%	9%	?	-30%	10%
Cc1ccccc1C(=O)Nc1cc(-c2ccc(Cl)cc2)nn1-c1ccccc1	-2%	-1%	.	?	?	.
SMILES	TGFb SMAD3 inh	HepG2 tox	HT1080-NT tox	TDP1 cell noCPT	DT40 TDP1 CPT	HT1080 IDH1KD tx
C=CCNC(=O)c1c(N)n(CCN2CCOCC2)c2nc3ccccc3nc12	-25%	-29%	?	-23%	-9%	-27%
c1ccc(N2CCC3(CCNCC3)CC2)cc1	.	.	.	18µM*	-102%	.
Cc1ccc(NC(=O)c2cc(-c3cc(Cl)ccc3C)n[nH]2)cc1NS(C)(=O)=O	-10%	-32%	?	?	23µM*	?
COc1ccccc1N1CCN(Cc2cc(C)c(C)cc2O)CC1	29%	-29%	-11%	21µM*	23µM*	-9%
CCN1CCN(c2cc(N3CCCC3)c([N+](=O)[O-])cc2F)CC1	0%	-26%	-5%	29µM*	?	8%
N#CC(C#N)=Cc1ccc(C=C(C#N)C#N)cc1	?	25µM*	?	4.6µM*	3.7µM*	23µM*
COc1ccccc1CN1CCCC(C(=O)c2ccccc2OC)C1 (configuration not stated)	12%	-20%	-15%	?	8.2µM*	-14%
C=C1CCC(O)C/C1=C\C=C1/CCCC2(C)C1CCC2C(C)CCCC(C)C (configuration not stated)	.	.	.	27µM*	24µM*	.
COc1ccc(C(=O)C2CCCN(CCc3ccccc3)C2)cc1OC (configuration not stated)	2%	-18%	-20%	18µM*	?	-9%
BrCC(Br)C1CCC(Br)C(Br)C1 (configuration not stated)	11%	-2%	15%	-21%	?	7%
CCCCc1nc2ccccc2c(=O)n1-c1ccccc1[N+](=O)[O-]	-9%	-32%	7%	15µM*	?	3%
CC(=O)OC1CCC2(C)C(CCC3C4CC(N5CC5)C(C(C)=O)C4(C)CC(=O)C32)C1 (configuration not stated)	-24%	-27%	-3%	15µM*	12µM*	-16%
CCOC(=O)C1CCCN(C(=O)c2ccc3oc(Cc4ccccc4)nc3c2)C1 (configuration not stated)	-7%	-15%	4%	?	-5%	4%
CCCC(=O)OCC[N+](C)(C)C	6%	11%	22%	1%	1%	14%
Cc1ccc(/C=C/C(=O)C2C(=O)c3ccccc3C2=O)cc1	-1%	-30%	-24%	?	16µM*	-2%
COc1ccc(/C=N\NC(=O)c2cccc(F)c2)cc1COc1ccccc1	?	46%	1.2µM*	0.65µM*	0.82µM*	0.58µM*
